The source of these data is PubChem BioAssay (NCATS).

Structures are written as SMILES. A number with no mark means an inactive call. Calls of active or inactive are those of the source. Calls come from the whole dose curve; as a rule, active = well fitted curve in the direction sought with a large enough effect; inactive = no such curve, though single readings can be large or run the other way.

A short description of the assay: qHTS for small molecule inhibitors of Yes1 kinase: Counter Assay (AID 686950).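 Note: no kinase present so only ADP-Glo detection of a fixed ADP amount is tested; luminescence from ADP-Glo reporting ADP in a fixed ATP and ADP mixture; 0% = DMSO wells with ATP plus ADP and -100% = ATP-only wells without ADP.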 The note with it: series mostly up to 76.9 µM; activity change, negative = inhibition: at the top concentration. An excerpt:
The Src family of non-receptor protein tyrosine kinases contains nine members, including Yes1, Src, Fyn, Lyn, and […]. These kinases have important roles in a variety of cellular functions, such as cell proliferation, survival, and differentiation. Src, the most well characterized member of this family, has been previously identified as a proto-oncogene. […] In melanoma, it has been shown that Yes1, and not other family members, such as Src, is functionally involved in the malignant phenotype. Additionally, a recent study examining the downregulation of Yes1 by shRNA found significant effects on cell survival/growth for basal-like and Her2-positive breast cancers. Despite the potential for Yes1 to be a target for the above-described cancers, there are very few reports on the identification of potent and selective inhibitors of Yes1 kinase. Antagonists of Yes1 would further elucidate Yes1 biology and help to confirm whether Yes1 is a viable target for therapeutic intervention in a variety of cancers.
A compound that inhibits Yes1 could be important for the treatment of various cancers in which Yes1 is highly expressed and can also be used as a tool compound to help further elucidate Yes1 biology. To that end, we have developed a sensitive HTS biochemical assay for Yes1 activity. This assay was screened against several small compound libraries to look for modulators of activity. The cherrypicked compounds were screened against this counter assay, which evaluates whether the compounds have any effect on the ADP-Glo detection kit. Compounds that show inhibition in this assay have interference with the detection system. Inactivity is the desired output for this assay.
NIH Molecular Libraries Probe Production Centers Network [MLPCN]
NIH Chemical Genomics Center [NCGC]
Two microliter of buffer (columns 1-48) are dispensed into Greiner, white solid-bottom 1536-well assay plates. Compounds (23 nL) are then transferred via Kalypsys pin tool equipped with 1536-pin array (10 nL slotted pins, V&P Scientific, San Diego, CA). The library compounds are in columns 5-48 and columns 1-4 serve as controls with DMSO. Following addition of compound and a 20 minute incubation, 1 uL of substrate/product mix (ATP and ADP from Sigma-Aldrich, St. Louis, MO) is added to columns 1, 2, 5-48 and 1 uL of substrate (ATP) is added to columns 3-4, and the plate is incubated for 60 minutes at room temperature. The amount of ADP is then quantified by the ADP-Glo Kit (Promega, Madison, WI). First, 2 uL of the first kit reagent is added, and the reaction is incubated for 45 minutes; then, 4 uL of the second kit reagent are added and the reaction is incubated for 30 minutes at which time the luminescence is read on a Viewlux plate reader (Perkin-Elmer, Waltham, MA). The final concentration of reagents in the reaction are 0.08 mM ATP and 0.02 mM ADP (or 0.1 mM ATP in the no ADP control columns), 100 uM EGTA, 10 mM MgCl2, 50 mM Tris pH 7.5, 1 mM DTT, 150 mM NaCl, 0.01% Brij-35, and 5% glycerol. Data are normalized to DMSO-treated control columns with ATP and […] (maximum signal) and with just ATP (minimum signal).
For the molecule `NS(=O)(=O)c1cc(C(=O)O)c(NCc2ccco2)cc1Cl`, the “activity change, negative = inhibition” value was -0.684%.
In the case of `CC(C)C[C@H](NC(=O)[C@H](Cc1ccccc1)NC(=O)c1cnccn1)B(O)O`, the “activity change, negative = inhibition” value was -2.51%.
Consider `Cc1cccc(C#Cc2ccccc2)n1`, for which the “activity change, negative = inhibition” value is -21.9%.
Same read-out and setting: under `O=C(NOCC1CC1)c1ccc(F)c(F)c1Nc1ccc(I)cc1Cl` stands 4.07%.
For the molecule `CCOC(=O)C(C)Oc1cccc2c(=O)n(CC(=O)Nc3ccc4c(c3)OCCO4)ccc12` (stereo unspecified), the “activity change, negative = inhibition” value is 3.76%.
On the same count and under the same terms, next, `S=c1nc[nH]c2nc[nH]c12`: -3.24% [at 154 µM].
Still for that read-out and setting: under `CCOC(=O)C1=C(O)C(=O)N(Cc2ccccc2)C1` stands 0.259%; under `COc1cc2c(N3CCN(C(=O)Nc4ccc(OC(C)C)cc4)CC3)ncnc2cc1OCCCN1CCCCC1`, 3.65%; under `Nc1cccc2c1CN(C1CCC(=O)NC1=O)C2=O` (stereo unspecified), -8.03% [at 154 µM].
Turning to `Oc1ccc(-c2nc(-c3ccc(F)cc3)c(-c3ccncc3)[nH]2)cc1`, the “activity change, negative = inhibition” value was 3.13%.
As for `CC(C)c1ccc2c(c1)c(SC(C)(C)C)c(CC(C)(C)C(=O)O)n2Cc1ccc(Cl)cc1`, the “activity change, negative = inhibition” value is -0.122%.
The same measure, in the same setting: next, `Nc1nc(Cl)nc2c1ncn2[C@H]1C[C@H](O)[C@@H](CO)O1`: -4.36% [at 154 µM].
In the case of `Cc1ccc(NC(=O)c2ccc(CN3CCN(C)CC3)cc2)cc1Nc1nccc(-c2cccnc2)n1`, the “activity change, negative = inhibition” value is 3.42%.
Regarding `CCN(CCO)CCCC(C)Nc1ccnc2cc(Cl)ccc12` (stereo unspecified), the “activity change, negative = inhibition” value was 7.16%.
Consider `C[C@@H](N)C1CCC(C(=O)Nc2ccncc2)CC1` (stereo partly specified), for which the “activity change, negative = inhibition” value was 0.614%.
For the molecule `Cc1cccc(-c2[nH]ncc2-c2ccc3ncccc3n2)n1`, the molecule was classed as inactive.
As for `COc1cc(Nc2c(C#N)cnc3cc(OCCCN4CCN(C)CC4)c(OC)cc23)c(Cl)cc1Cl`, the “activity change, negative = inhibition” value was -3.2%.
In the case of `CCN(CC)CCOc1ccc(Nc2ncc3cc(-c4c(Cl)cccc4Cl)c(=O)n(C)c3n2)cc1`, the “activity change, negative = inhibition” value is 2.77%.
Still for that read-out and setting: under `Cc1ccc(Nc2nccc(N(C)c3ccc4c(C)n(C)nc4c3)n2)cc1S(N)(=O)=O` stands 4.72%.
The same measure, in the same setting: next, `O=Nc1c(-c2c(O)[nH]c3cc(Br)ccc23)[nH]c2ccccc12`: -19.8%; `Cc1nc(Nc2ncc(C(=O)Nc3c(C)cccc3Cl)s2)cc(N2CCN(CCO)CC2)n1`: 3.56%.
